According to PubChem BioAssay AID463173 (ICCB-Longwood Screening Facility, Harvard Medical School, 2010):
The whole screen tested about 52,000 compounds, of which about 4,300 (8.3%) were called active. Rule as the data show it: active = survival mostly below about 52% (no sharp cut-off); inactive = mostly above about 56%. This excerpt belongs to a sample that is enriched for actives.

Tested on: DeltatarO mutant
Experiment: S. aureus survival, RN4220 and DeltatarO strains – OD600, teichoic acid synthesis inhibitors, primary screen (AID 463173)
Conditions: S. aureus RN4220 wild type/DeltatarO growth, OD600, 18 h, hits give low values, screened at 18.75 µg/mL (by protocol)

Structure (SMILES)	survival
CCn1nc(C)c2c(-c3ccccc3)cc(=O)n(C(C)C(=O)NCCC(C)C)c21 (stereo not given)	99% (inactive)
COc1ccc(Br)cc1CNC(=O)C1COc2ccccc2C1 (stereo not given)	49% (inactive)
Cc1ccccc1CNC(=O)C(C)n1nc(C)n2c(cc3occc32)c1=O (stereo not given)	68% (inactive)
Cc1noc(C)c1S(=O)(=O)Nc1ccc(C(=O)Nc2ccc(Br)cc2)cc1	36% (active)
Cc1ccc(-n2nc(C(=O)NCc3ccc(F)cc3Cl)c3c4ccccc4n(C)c3c2=O)cc1	131% (inactive)
O=C(NCCc1ccc(Cl)cc1)c1nnc(Cc2ccc(Cl)cc2Cl)o1	96% (inactive)
O=C(Nc1cccnc1)c1cccc(C(=O)Nc2cccnc2)c1	79% (inactive)
CCCOc1ccc(CN(C(=O)c2cc(=O)c3ccc(C)cc3o2)C2CCS(=O)(=O)C2)cc1 (stereo not given)	36% (active)
O=C1c2[nH]nc(-c3ccccc3O)c2C(c2cccc(Br)c2)N1Cc1ccncc1 (stereo not given)	85% (inactive)
CCOc1ccccc1NC(=O)C(=O)NCC(c1cccnc1)N1CCN(c2ccccc2)CC1 (stereo not given)	54% (inactive)
COc1ccc(OC)c(CNc2ncnc3onc(C)c23)c1	129% (inactive)
CC(=O)N1c2ccc(S(=O)(=O)NCC3CCC(C(=O)Nc4ccccc4C)CC3)cc2CC1C (stereo not given)	104% (inactive)
COCCNC(=O)CSc1nc2cc3c(cc2c(=O)n1CCCCCC(=O)NCc1ccc(OC)cc1)OCO3	67% (inactive)
Cn1c(=O)c2c(-c3ccccc3)n3c(c2n(C)c1=O)C(c1ccccc1[N+](=O)[O-])Nc1ccccc1-3 (stereo not given)	79% (inactive)
Cc1ccc(-n2ncc3c(N4CCCCCC4)ncnc32)cc1C	86% (inactive)
CCOc1ccccc1NS(=O)(=O)c1cnc(N)nc1	-1% (active)
O=C(CCOc1ccccc1)N(Cc1cccnc1)c1nc2c(Cl)cccc2s1	80% (inactive)
O=C(COc1ccccc1Cl)Nc1ccccc1OCc1cc(=O)n2ccccc2n1	92% (inactive)
COc1ccc(N2CCN(CCCNC(=O)c3cc(Nc4ccc(OC)cc4OC)nc4ccccc34)CC2)cc1	87% (inactive)
Cc1cc(OCCn2cc(C(=O)c3ccco3)c3ccccc32)ccc1Cl	53% (inactive)
Cc1oc2ncn(CC(C)C)c(=O)c2c1C(=O)Nc1ccc(Cl)cn1	86% (inactive)
CCOC(=O)Cn1c(=N)n(Cc2ccc(C(C)(C)C)cc2)c2ccccc21	103% (inactive)
COc1ccc(CNC(=O)c2cc3c(=O)n(Cc4cccs4)ccc3nc2C)cc1	37% (active)

Structure (SMILES)	survival
CCOC(=O)c1ccc2c(c1)N(CC#N)C(=O)C(C)(C)O2	94% (inactive)
CCOC(=O)c1cccc(NC(=O)Cn2c(=O)c3cccn3c3ccccc32)c1	100% (inactive)
CCOC(=O)c1nc(Nc2cccc(C)c2)c2ccccc2n1	75% (inactive)
CCSc1ncc(Cl)c(C(=O)N2CCN(c3ccc(OC)cc3)CC2)n1	83% (inactive)
CN(C)C(=O)c1ccc(S(=O)(=O)NCc2ccc(Cl)cc2)s1	119% (inactive)
CCN1CCN(c2ncc3c(n2)CCN(Cc2ccc(Br)s2)C3)CC1	76% (inactive)
CC1CCN(C(=O)COc2ccc(C(C)C)cc2)CC1	86% (inactive)
CCOc1ccc(NC(=O)CCc2c(C)nc3c4c(C)cc(C)nc4nn3c2C)cc1	125% (inactive)
Cc1ccc2oc(=O)n(CCNC(=O)Nc3ccccc3C)c2c1	109% (inactive)
CCOC(=O)c1c(-c2ccc(C)cc2)csc1NC(=O)c1nc(SC(C)C)ncc1Cl	61% (inactive)
COCCNC(=O)C(=O)NCC(c1cccnc1)N1CCN(c2ccccc2OC)CC1 (stereo not given)	64% (inactive)
O=C(Nc1ccc2c(c1)N(C1CCCC1)C(=O)c1ccccc1S2)c1ccccc1	60% (inactive)
Cc1ccc2c(c1)NC(=O)c1cccnc1O2	94% (inactive)
COc1ccc(OC)c(CCNC(=O)CCCn2c(=O)c3cccn3c3ccccc32)c1	77% (inactive)
Cc1ccc(C)c2sc(NC(=O)c3ccc(S(=O)(=O)N4CCCC4)cc3)nc12	25% (active)
COc1ccc(-c2cc(C(F)(F)F)nc(SCCC(=O)N3CCN(C)CC3)n2)cc1	114% (inactive)
Cc1ccccc1-c1noc(-c2cccnc2NCc2ccco2)n1	52% (inactive)
CCc1cccc(OCC(=O)Nc2ccc(S(=O)(=O)Nc3cc(C)nc(C)n3)cc2)c1	58% (inactive)
CCCCNc1nc2c(c(=O)n(Cc3ccc(Cl)c(Cl)c3)c(=O)n2C)n1C	-10% (active)
Cc1scc(CN2CCN(c3ccccc3F)CC2)c1C	64% (inactive)
Cc1ccc(-c2nc(SCC(=O)Nc3cc(C)on3)c3c(=O)n(C)c(=O)n(C)c3n2)cc1	83% (inactive)
COc1ccc(OC)c(NC(=O)c2ccc3c(c2)c(C)c(C)n3Cc2ccc(F)cc2)c1	122% (inactive)
CCOc1ccc(-n2c(C)nc3cc(C(=O)NCCC4=CCCCC4)ccc32)cc1	-4% (active)

Structure (SMILES)	survival
Cc1ccc(Cl)cc1NC(=O)COC(=O)CC(C)(C)CC1=NS(=O)(=O)c2ccccc2N1	84% (inactive)
Cc1nc2c(C(=O)NCCc3ccccc3)cnn2c(C)c1Cc1c(F)cccc1Cl	79% (inactive)
O=C(N/N=C/c1ccco1)C1CN(S(=O)(=O)c2ccccc2)CCN1S(=O)(=O)c1ccccc1 (stereo not given)	1% (active)
CCCCC(=O)Nc1cc(-c2nc3ccccc3o2)ccc1OC	7% (active)
Cc1cc(Nc2cc(Cl)ccc2C)n2nc(-c3ccccc3)nc2n1	49% (inactive)
C=CCC(NCc1ccco1)c1ccccc1 (stereo not given)	69% (inactive)
O=C(CSc1c2c(nc3cc(Cl)ccc13)CCCC2)N1CCN(c2ccccc2F)CC1	50% (inactive)
Cc1[nH]c2ccccc2c1C1(O)C(=O)N(Cc2ccccc2)c2ccc(Br)cc21 (stereo not given)	3% (active)
COc1cc2c(cc1OC)C(COc1ccccc1OC)N(C(=O)COc1ccc(Cl)cc1)CC2 (stereo not given)	47% (active)
O=C(CSc1nnc(-c2ccc3c(c2)OCO3)o1)Oc1ccccc1	87% (inactive)
O=C(C1CCN(c2ncnc3c2nc2n3CCCCC2)CC1)N1CCN(c2ccc(F)cc2)CC1	-1% (active)
COc1ccccc1CNC(=O)CCC1N=C2c3ccccc3N=C(SCc3ccc(Cl)cc3)N2C1=O (stereo not given)	32% (active)
Cn1cnc(S(=O)(=O)N2CCC(C(=O)Nc3ccc(F)cc3F)CC2)c1	91% (inactive)
COc1ccccc1OCc1nc(-c2cccc(C)c2)no1	-3% (active)
CCS(=O)(=O)N1CCc2cc(C(=O)N3CCN(c4ccc(OC)cc4)CC3)ccc21	40% (active)
CCOC(=O)c1cnc2c(ccc3ccccc32)c1Nc1ccccc1OCC	126% (inactive)
O=C(O)CNCc1nc2ccccc2[nH]1	95% (inactive)
COc1ccc(C2C=C(c3ccccc3)Nc3nc(NS(=O)(=O)c4ccc(C)cc4)nn32)cc1 (stereo not given)	55% (inactive)
COC(=O)c1ccc(NC(=O)CCc2c(C)nn(-c3ccc(N4CCOCC4)nn3)c2C)cc1	78% (inactive)
CCOc1ccc(NC(=O)C(=O)NCCc2csc(-c3ccc(F)cc3)n2)cc1	82% (inactive)
COc1cc(OC)cc(-c2cc3nc(-c4ccccc4)cc(N4CCN(c5ccccc5)CC4)n3n2)c1	101% (inactive)
COc1ccc(-c2cnc(NCc3ccc(C)cc3)n2C)cc1	121% (inactive)
CCCCOc1ccc(Cn2c(=O)sc3ccccc32)cc1OC	-3% (active)

Structure (SMILES)	survival
CC(C)COc1ccc(C(=O)Nc2onc3c2CCCC3)cc1	103% (inactive)
COc1ccc(Cn2c(=O)c3oc4ccccc4c3n(Cc3cccc(C)c3)c2=O)cc1	64% (inactive)
CC1CCN(C(=O)Cn2cc(SCc3ccccc3)c3ccccc32)CC1	46% (inactive)
CCOC(=O)c1ccccc1NC(=O)Cn1c(=O)n(-c2cccc(C)c2)c(=O)c2c1c1cc(C)ccc1n2C	68% (inactive)
CCCCCc1ccc(-c2ccc(Br)cc2)nc1	-4% (active)
COc1ccc(NC(=O)c2ccc(COc3ccccc3OC)o2)cc1OC	61% (inactive)
COc1ccc(-c2c3c(=O)n(C)c(=O)n(C)c3c3c(-c4ccc(C)cc4)nc4ccccc4n23)cc1	82% (inactive)
CCOc1ccc(C(=O)NCC(c2cccs2)S(=O)(=O)c2ccccc2)cc1 (stereo not given)	97% (inactive)
COc1ccc(NC(=O)CSc2nc3c(oc4ccccc43)c(=O)n2-c2ccc(C)c(C)c2)cc1	82% (inactive)
O=C(NC1CCCCC1)c1ccc(Cn2c(SCc3ccccc3F)nc3cccnc32)cc1	80% (inactive)
Cc1ccc(-c2cc(NC(=O)C(C)Oc3ccc(C)c(C)c3)on2)cc1 (stereo not given)	93% (inactive)
COC(=O)c1cc(C)nc2c1c(=O)nc(SCc1cccc(C)c1)n2C1CC1	78% (inactive)
Fc1ccccc1N1CCN(c2c3c(nc4nncn24)CCC3)CC1	81% (inactive)
CC(C)c1ccc(NC(=O)CSC2=Nc3ccccc3C3=NC(CC(=O)NCCc4ccccc4)C(=O)N23)cc1 (stereo not given)	72% (inactive)
CCOc1ccc(NC(=O)c2cc3cc4cc(OC)ccc4nc3s2)cc1	82% (inactive)
CCc1ccccc1NC(=O)CN(c1ccc(OC)cc1)S(=O)(=O)c1c(C)n[nH]c1C	74% (inactive)
COc1cccc(-c2noc(-c3cc4ccccc4oc3=O)n2)c1OC	102% (inactive)
CC(C)(C)C(=O)NC1CC(=O)N(c2ccc3c(c2)OCCO3)C1 (stereo not given)	125% (inactive)
CCc1ccc(NC(=O)Cn2ccn(Cc3ccccc3OC)c(=O)c2=O)cc1	46% (active)
Nc1nonc1-c1nc2ccccc2n1Cc1c(Cl)cccc1Cl	50% (inactive)
CCc1nn(C(C)C(=O)N2CCN(c3ccccc3)CC2)c(=O)c2cc3occc3n12 (stereo not given)	82% (inactive)
